The results in this text go back to PubChem BioAssay (NCI).

About 83,000 compounds went through this panel and 20% of them were active in at least one assay; those are over-represented in the sample as a whole.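 Note: values are percent growth. 100 is the growth of untreated cells, values between 100 and 0 indicate rising inhibition; between -100 and 0 indicates cell death.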 Active and inactive are the calls of the source.

The subject of this assay is HCT-116 colon. The assay is described as follows: NCI-60 one-dose screen, 48 h (100 = growth as untreated, 0 = no growth, -100 = all killed). As to conditions: 10 µM unless noted. As for the experimental part:
Growth inhibition of the HCT-116 human tumor cell line is measured as a screen for anti-cancer activity. Cells are grown in 96 well plates and exposed to the test compound for 48 hours. Compounds are tested at a single concentration, which is 10^-5 M for most compounds. The reported endpoint is percent growth (GI% or GIPRCNT), where numbers from 0 - 100% represent growth inhibition, and numbers from -100% - 0 represent cell death. For example, a value of 40 represents 60% growth inhibition. A value of 0 means no net growth occurred over the course of the experiment. A value of -40 indicates 40% of cells at the beginning of the experiment died by the end of the experiment. A value of -100 means all cells are dead at the end of the experiment.
NCI-60 Human Tumor Cell Lines Screen was performed using the standard one-dose NCI protocol, which is described in more detail at https://dtp.cancer.gov/discovery_development/nci-60/default.htm.
Compounds with GIPRCNT values below 10 were considered active. Activity score was based on GIPRCNT using the following formula: […]
Score is 0 for GIPRCNT values of 100 or above, 50 for GIPRCNT values of 0, and 100 for GIPRCNT values of -100.
Take `CCN(CC)c1ccc2c(c1)Oc1nc(N)c(C#N)c(N)c1C2Sc1ccc(OC)cc1` (stereo not given): the growth was 2.7% (active). Under `CC[C@]12C=CCN3CC[C@@]4(c5cc(NC(=O)CCC(=O)O[C@H]6CC[C@H]7[C@@H]8CC[C@H]9CC(=O)CC[C@]9(C)[C@H]8CC[C@]67C)c(OC)cc5N(C)[C@H]4[C@@](O)(C(=O)OC)[C@@H]1OC(C)=O)[C@@H]32` stands 47.5% (inactive); under `CSc1nc(-c2ccco2)c2c(N)[nH]nc2n1`, 84.1% (inactive).

As for `O=C(Nc1cc(Nc2ncccc2-c2ncnc3nc[nH]c23)ccc1F)c1cc(C(F)(F)F)cc(C(F)(F)F)c1`, the growth is -43% (active). In the case of `CCCCn1c(=O)c(/C=C/C(=O)/C=C/c2ccc(O)c(OC)c2)cc2ccc(Cl)cc21` it was -55.5% (active); in that of `COc1ccc(-c2nc(C#N)c(NCC(c3ccc(Cl)cc3)N3CCCCC3)o2)cc1` (stereo not given), 80.5% (inactive); in that of `CC(C)(C)c1nn(-c2ccccc2)c2c1COCN2Cc1ccc(Cl)cc1`, 62.8% (inactive). Under `COc1ccc(NC(=O)c2sc3nc(C)c(C(C)=O)cc3c2N)cc1` stands 88.6% (inactive); under `C=C1C(=O)O[C@H]2[C@H]1CC/C(COC(=O)c1cccnc1)=C\CC[C@@]1(C)O[C@@H]21`, 15.9% (inactive).

Take `COC(=O)c1ccc2c(c1)n(Cc1ccc3ccccc3c1)c[n+]2Cc1ccc2ccccc2c1`: the growth is 32% (inactive). In the case of `CCCNc1nc(C)[nH]c(=O)c1S` it was 108% (inactive); in that of `N#Cc1ccc(N2Cc3cc(Cl)ccc3OC3=C2C(=O)N(Cc2ccccc2)C3=O)cc1`, -82.7% (active); in that of `O=C(Nc1ccc2ncnc(Nc3cccc(C(F)(F)F)c3)c2c1)c1cccs1`, 38.3% (inactive). In the case of `COc1cccc(NC(=O)Nc2ccc(Nc3ncnc4[nH]c(C)c(C)c34)cc2)c1`, the growth is 116% (inactive).

As to `O=c1c2ccccc2oc2ccc(OCCCCCCN3CCCCCC3)cc12`, the growth is 25.6% (inactive).

On to `CC(=O)c1cnc(-c2ccccc2)nc1CBr`, for which the growth was 28.4% (inactive). In the case of `COc1ccc2c(c1)C1(C(=O)N2)C(C#N)=C(c2ccccc2)Nc2c1c(-c1ccccc1)nn2-c1ccccc1` (stereo not given) it was 4.04% (active); in that of `COc1ccc2c(c1)Oc1nc(N)c(C#N)c(N)c1C2Sc1ccc(O)cc1` (stereo not given), 89.6% (inactive).

Consider `COc1c(O)cc2oc3cc(O[C@@H]4OC(C)[C@@H](O)[C@H](O)C4O)c(CC=C(C)C)c(O)c3c(=O)c2c1CC=C(C)C` (stereo not given in full), for which the growth is 94.1% (inactive). Turning to `COc1cccc2c1-c1ccccc1C2=O`, the growth is 12.9% (inactive). In the case of `CCCn1c(N)c(C(N)=O)sc1=S` it was 101% (inactive); in that of `COC(=O)/C=C/c1cc(OC(C)=O)c2c(c1)C(C(=O)OC)C(c1ccc(OC(C)=O)c(OC(C)=O)c1)O2` (stereo not given), 9.77% (active); in that of `CCCCCCCCCCCCCC1=NCC[N+]1(CCO)Cc1ccccc1` (stereo not given), -90.8% (active).

In the case of `O=C(O)c1cn(C2CC2)c2cc(N3CCN(Cc4nnc(Nc5ccccc5)o4)CC3)c(F)cc2c1=O`, the growth was 91.6% (inactive). Under `Nn1c(SCC(=O)Nc2ccc(Cl)cc2)nnc1-c1cc(F)c(Cl)cc1Cl` stands 83.1% (inactive). In the case of `COc1cc(N=Nc2cc(S(=O)(=O)O)cc3cc(S(=O)(=O)O)cc(O)c23)c(C)cc1N=Nc1c(S(=O)(=O)O)cc2cc(Nc3ccccc3)ccc2c1O` it was 98.4% (inactive); in that of `O=S(=O)(Nc1nccs1)c1ccc(Nc2nc(-c3ccncc3)cs2)cc1`, 93.8% (inactive). In the case of `COc1cc2c(Nc3ccc(NC(=O)Nc4ccc(Cl)c(C(F)(F)F)c4)c(Cl)c3)ncnc2cc1OCCCN1CCN(C)CC1` it was -73.2% (active); in that of `O=C1CC(c2ccc(O)c(O)c2)Oc2cc(O)c([C@@H]3O[C@H](CO)[C@@H](O)[C@H](O)[C@H]3O)c(O)c21` (stereo not given in full), 93.9% (inactive); in that of `COc1ccc(C(C)c2cc(OC)c(OC)c(OC)c2)cc1` (stereo not given), 4.67% (active). As to `c1ccc2nc(N3CCOCC3)c(N3CCCCC3)nc2c1`, the growth is 102% (inactive). Consider `CCN1CCN(c2ccc(NC(=O)Nc3nc4ccc(-c5ccccc5OC)cc4s3)cc2)CC1`, for which the growth is -82.3% (active).

With `COc1ccc(Cl)c([N+](=O)[O-])c1`, the growth was 108% (inactive). Under `CCOCc1cc(C(C)(C)C)ccc1O` stands 91.2% (inactive). In the case of `O=C1C(Cl)=C(Nc2ccc3c(c2NC2=C(Cl)C(=O)c4ccccc4C2=O)C(=O)c2ccccc2C3=O)C(=O)c2ccccc21` it was 2.25% (active). Under `COc1ccc(/C=C/C(=O)Nc2ncnc3nc[nH]c23)cc1` stands 101% (inactive). Take `O=C1CCC23OC(c4ccccc4N12)C(O)C(O)C3O` (stereo not given): the growth is 84.9% (inactive). In the case of `Nc1ccc2c(c1)C(=O)C(=O)c1c-2nc2ccccn12` it was 1.3% (active). In the case of `NS(=O)(=O)c1ccc(N2Cc3cc(Cl)ccc3OC3=C2C(=O)N(CC2CCCCC2)C3=O)cc1`, the growth was -85.6% (active). Under `COC(=O)/C=C1\SC(=Nc2cccc(OC)c2)N(CCc2c[nH]c3ccccc23)C1=O` stands 50.1% (inactive).
